Source: PubChem BioAssay (Broad Institute)
An excerpt weighted towards active compounds, which were near 2.4% of everything screened.
NSD2 HMT inh – NSD2 histone methyltransferase inhibitors, primary screen, biochemical, AlphaScreen, single concentration, set 2. Histone-lysine N-methyltransferase NSD2 (Homo sapiens), O96028. AID 743445, 2014. NSD2 peptide methylation, 120 min. 310,000 compounds, 0.54% hits. inhibition, % at 12.5 µM
Target sequence (O96028 whole entry, looked up): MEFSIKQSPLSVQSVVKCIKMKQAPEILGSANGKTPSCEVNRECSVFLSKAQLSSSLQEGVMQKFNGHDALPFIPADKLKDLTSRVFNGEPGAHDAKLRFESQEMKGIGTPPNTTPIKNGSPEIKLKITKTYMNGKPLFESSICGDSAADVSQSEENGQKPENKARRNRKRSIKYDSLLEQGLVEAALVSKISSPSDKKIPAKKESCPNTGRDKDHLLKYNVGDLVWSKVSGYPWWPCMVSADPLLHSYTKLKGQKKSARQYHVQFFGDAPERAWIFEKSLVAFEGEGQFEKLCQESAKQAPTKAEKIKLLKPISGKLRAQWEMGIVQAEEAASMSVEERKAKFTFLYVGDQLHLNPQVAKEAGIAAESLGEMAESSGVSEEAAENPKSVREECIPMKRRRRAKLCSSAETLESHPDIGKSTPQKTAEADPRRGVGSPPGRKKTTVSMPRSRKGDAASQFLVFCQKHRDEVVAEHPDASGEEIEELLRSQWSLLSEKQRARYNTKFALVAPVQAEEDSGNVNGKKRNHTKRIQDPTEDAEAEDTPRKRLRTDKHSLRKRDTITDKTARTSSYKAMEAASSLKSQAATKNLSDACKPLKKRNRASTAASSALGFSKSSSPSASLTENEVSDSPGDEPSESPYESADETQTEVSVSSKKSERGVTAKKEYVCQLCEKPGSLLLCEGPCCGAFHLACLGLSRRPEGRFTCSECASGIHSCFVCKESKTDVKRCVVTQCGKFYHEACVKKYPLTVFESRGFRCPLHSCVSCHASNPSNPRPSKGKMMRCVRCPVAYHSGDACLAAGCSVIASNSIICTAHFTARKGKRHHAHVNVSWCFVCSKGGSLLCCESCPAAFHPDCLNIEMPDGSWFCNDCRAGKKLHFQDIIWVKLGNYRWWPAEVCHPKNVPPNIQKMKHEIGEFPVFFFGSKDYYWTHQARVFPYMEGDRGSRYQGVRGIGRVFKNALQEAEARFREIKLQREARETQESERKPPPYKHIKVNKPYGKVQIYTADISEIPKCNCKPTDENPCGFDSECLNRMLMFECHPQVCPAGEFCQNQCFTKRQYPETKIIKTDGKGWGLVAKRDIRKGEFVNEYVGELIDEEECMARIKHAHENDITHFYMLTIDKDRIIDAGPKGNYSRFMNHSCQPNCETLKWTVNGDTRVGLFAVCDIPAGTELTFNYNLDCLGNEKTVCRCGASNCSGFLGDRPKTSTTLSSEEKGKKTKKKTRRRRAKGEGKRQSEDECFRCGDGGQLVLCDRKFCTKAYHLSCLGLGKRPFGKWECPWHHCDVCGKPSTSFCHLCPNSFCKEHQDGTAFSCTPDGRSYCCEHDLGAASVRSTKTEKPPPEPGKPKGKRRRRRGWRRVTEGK
Dyrk1A ADPGlo – rat Dyrk1A kinase inhibitors, primary screen, biochemical, single point, plate reader; inhibition, % at 12.5 µM; 310,000 compounds, 0.43% hits; ADP-Glo luminescence, NFATc1 peptide; AID 504441, 2011; Dual specificity tyrosine-phosphorylation-regulated kinase 1A (Rattus norvegicus), Q63470;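 also: plate controls were vehicle with enzyme for no effect and no enzyme for full effect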
Wnt act – Wnt/beta-catenin pathway activators, primary screen, cell-based, plate reader, single point. Wnt/beta-catenin reporter cell assay, activator. activation, % at 9.35 µM. 300,000 compounds, 1.2% hits; in the data active = activation above about 30%, passing the limit was not always enough; inconclusive = no clear call, values can overlap the other calls;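 also: 0% = neutral control wells and 100% = positive control wells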
MITF TRPM1 HTS – activators of MITF-driven TRPM1 promoter reporter, primary screen, cell-based, SK-MEL-5, luciferase, single point; SK-MEL-5 TRPM1-promoter luciferase, 24 h; % of positive control, neutral wells = 0; activation, % at 12.5 µM; 300,000 compounds, 0.75% hits; AID 588334, 2011;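 active = mean activation of at least 80% with every replicate also reaching 80%; inconclusive = mean reaches 80% but some replicate falls short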;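 also: 0% = neutral control wells and 100% = parthenolide positive control wells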
GSIS activator – GLuc luminescence reporter in INS-1E cells, primary screen for activators of glucose-dependent secretion of insulin | INS-1E GLuc reporter insulin secretion, 2-3 h | activation, % at 16.6 µM | 370,000 compounds, 0.61% hits;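 active = lowest replicate activation of at least 40%, so every replicate reaches that level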;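 also: 0% = median of neutral control wells and 100% = median of IBMX positive control wells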
miR-122 sensor – miR-122 Renilla sensor signal increase in Huh7, primary screen, miR-122 inhibitor project, cell-based, single point, plate reader; AID 602342, 2012; activation (reporter increase), % at 12.5 µM; Huh7 miR-122 Renilla luciferase sensor, 48 h; neutral wells = 0, positive control = 100; 340,000 compounds, 0.3% hits;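 active = mean replicate activation score at least 90 and every replicate individually at or above 90; inconclusive = only one of the two criteria met; inactive = neither criterion met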;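 also: higher luciferase means less miR-122 activity so hits act as miR-122 inhibitors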
ADP-Glo artifact – ADP-Glo luciferase interference without Dyrk1A, dose response, artefact control for Dyrk1A inhibitor project, biochemical, luminescence, cherry-pick, set 02 | shares compounds with Dyrk1A ADPGlo | AC50, µM (highest dose often 12 µM), for the others: at the top dose activity change, negative = inhibition | ADP-Glo luciferase artifact assay, no Dyrk1A | 1,300 tested, under 10 active;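 active = fitted half-maximal dose AC50 no more than ten times the top valid tested dose, with luminescence dropping as dose rises; inconclusive = poor fit, or flat fit with 30 to 70% inhibition; inactive = the rest, signal increases included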
Starred values were filed as active, the others as inactive; ? = inconclusive; . = no result shown; [ ] = dose if it differs, or a comment. Rule as the data show it, unless noted: active = inhibition above about 50%; inactive = the rest.

SMILES | NSD2 HMT inh | Dyrk1A ADPGlo | Wnt act | MITF TRPM1 HTS | GSIS activator | miR-122 sensor | ADP-Glo artifact
Clc1ccc2nc(COc3ccccc3)[nH]c2c1 | -4 | 54* | 6 | 56 | -6 | 4 | 9%
COc1ccc(Nc2ccccc2C(=O)O)cc1 | -2 | -7 | -1 | 3 | 10 | 3 | .
O=c1cc(-c2ccccc2)oc2cc(O)c(O)c(O)c12 | . | 57* | -1 | . | 5 | -10 | 10%
COc1ccc(C(=O)N/C(=C/c2ccco2)C(=O)NCc2ccco2)cc1 | -4 | 11 | -2 | -2 | 3 | -5 | .
COc1ccc2cc3cc(C(=O)NCCCN4CCC(C)CC4)oc3nc2c1 | 4 | 53* | . | 45 | . | -5 | 7%
CCNc1nc(N)nc(-c2cc(Cl)ccc2O)n1 | -4 | 67* | . | 35 | . | 1 | 6%
Cc1ccc(S(=O)(=O)N(C)C[C@@H]2OCCCC[C@H](C)Oc3ccc(NC(=O)Nc4ccc5c(c4)OCO5)cc3C(=O)N([C@@H](C)CO)C[C@H]2C)cc1 | . | . | . | . | 10 | 1[16.7 µM] | .
C[C@H](CO)N1C[C@H](C)[C@@H](CN(C)Cc2ccc(-c3ccccc3)cc2)Oc2ccc(NC(=O)Cc3ccccc3)cc2C1=O | . | . | . | . | -28 | 7[16.7 µM] | .
CNC[C@H]1Oc2cc(C3=CCCC3)ccc2S(=O)(=O)N([C@H](C)CO)C[C@@H]1C | . | . | . | . | -2 | -9[16.7 µM] | .
C[N+](C)(CCOc1ccccc1)Cc1ccccc1 (tested in a mixture with another compound) | 9 | 92* | -4 | 3 | 28 | . | 7%
CC(=O)c1sc(Nc2nc3cc4c(cc3s2)OCO4)nc1C | 16 | -2 | ? | 3 | -3 | . | .
COc1ccc2c(c1)C(=NN)c1cc(OC)ccc1-2 | . | 79* | . | -5 | . | -6 | 6%
COc1ccc(-c2nc(N)ncc2-c2ccccc2OC)c(O)c1 | 4 | 51* | 2 | -1 | 4 | -6 | 7%
C/C=C/c1ccc2c(c1)[C@H]1[C@H](CCN1C(=O)Cc1cccnc1)[C@H](CO)N2C | . | . | . | . | -1 | -2[16.7 µM] | .
CCOc1ccc(C2CC(c3cccc(OC)c3)Nc3nc(N)nn32)cc1 (centres undefined) | . | 58* | -4 | . | -8 | 6 | 9%
Cn1c(=O)c2c(nc(NCc3ccco3)n2CC(O)COc2ccccc2)n(C)c1=O (centres undefined) | . | 56* | -1 | 4 | . | -3 | 8%
COc1ccccc1CNC(=O)COC(=O)Cn1cnc2c1c(=O)n(C)c(=O)n2C | -3 | . | -1 | . | 19 | -3 | .
Cc1ccc(OCc2ccc(C(=O)NN)o2)c([N+](=O)[O-])c1 | -2 | . | -1 | . | 8 | . | .
Cc1cc(NCCCn2ccnc2)n2ncc(-c3ccc(Cl)cc3)c2n1 | -1 | 56* | . | 7 | . | -4 | 10%
CCN1CCN(C(=O)c2cccc(S(=O)(=O)Nc3c(C)n(C)n(-c4ccccc4)c3=O)c2)CC1 | 1 | . | . | . | . | . | .
COc1ccc(-n2c(C)nc3cc(C(=O)NCc4ccco4)ccc32)cc1 | 3 | 51* | . | -4 | -8 | -2 | 11%
Cc1cccc(CNc2ncnc3ccc(-c4ccc5c(c4)OCO5)cc23)c1 | . | 51* | -1 | -17 | 10 | . | 6%
Cc1nc(NC(=O)c2cc3ccccc3o2)ccc1Br | -3 | -1 | 14 | 63 | 21 | -2 | .
C[C@@H]1CCCCO[C@@H](CN(C)C(=O)c2ccccc2)[C@H](C)CN([C@@H](C)CO)C(=O)c2cc(NC(=O)Cc3ccccc3)ccc2O1 | . | . | . | . | -8 | -4[16.7 µM] | .
O=C(Nc1ccc(Cl)cc1)Nc1ccc2c(c1)N1CCN=C1S2 | -1 | 68* | . | . | . | 3 | 10%
SMILES | NSD2 HMT inh | Dyrk1A ADPGlo | Wnt act | MITF TRPM1 HTS | GSIS activator | miR-122 sensor | ADP-Glo artifact
C[C@H]1CN([C@@H](C)CO)C(=O)c2cc(C#CC3CCCCC3)cnc2O[C@H]1CN(C)S(=O)(=O)c1ccc(F)cc1 | . | . | . | . | -15 | -8[16.7 µM] | .
CC(=O)c1coc2c1cc(O)c1ccccc12 | . | 8 | 12 | . | . | 3 | .
COc1ccc(N=Nc2c(C)n[nH]c2C)cc1 | 12 | 52* | 1 | 11 | 12 | 0 | 9%
O=C(C[C@@H]1CC[C@@H](NC(=O)C2CC2)[C@H](CO)O1)NC1CCC1 | . | . | . | . | -9 | 1[16.7 µM] | .
O=C1NC(=S)S/C1=C/c1ccc(Oc2cnccn2)cc1 | -5 | 65* | -2 | 7 | 4 | . | 10%
CC1CCCC12NC(=O)NC2=O (centres undefined) | -6 | 0 | 3 | -2 | -2 | . | .
CN(CCO)c1nc(N)c(C#N)c(CC#N)c1C#N | -1 | -2 | 3 | 8 | 24 | 0 | .
O=C(C[C@H]1C[C@H]2c3cc(NC(=O)NC4CCCC4)ccc3O[C@H]2[C@H](CO)O1)NCCN1CCCCC1 | . | . | . | . | -7 | -2[16.7 µM] | .
CCCCN(CC)CCCNC(=O)c1cc2cc3ccc(OC)cc3nc2o1 | 24 | 50* | 0 | 12 | . | 18 | 9%
C/C(=N\NC(=O)c1nnn(-c2nonc2N)c1-c1ccccc1)c1cccnc1 | -1 | -6 | 0 | 8 | 1 | 5 | .
CCOc1ccc(C2C3=C(CCCC3=O)Nc3ccc4ncccc4c32)cc1 (centres undefined) | -6 | -1 | 2 | -1 | -17 | -5 | .
O=C(Cn1cnc2ccccc21)Nc1ccc(SC(F)F)cc1 | -7 | -3 | 12 | -10 | -22 | -10 | .
N#CC(C#N)=C1C=CC=CN1/C(=C\c1ccco1)C(=O)c1ccccc1 | 10 | 63* | -40 | -103 | 48 | . | 6%
CN1c2ccc(-c3cccc(C#N)c3)cc2[C@H]2[C@H](CCN2C(=O)NC2CCCC2)[C@@H]1CO | . | . | . | . | -12 | . | .
COc1ccc2c3c(n(C)c2c1)[C@H](CO)NCC31CCN(Cc2cc(F)ccc2F)CC1 | . | . | . | . | 5 | . | .
COc1cccc(C(=O)Nc2cccc(C(C)=O)c2)c1 | -2 | 8 | 1 | 50 | . | 11 | .
COc1ccc(N/C=C2\C(=O)CCc3c2oc2cc(Cl)c(O)c(Cl)c32)cc1 | 3 | 55* | 0 | 0 | 3 | -6 | 9%
CCN(CC)C(=O)c1ccc(Oc2ccc([N+](=O)[O-])cc2Cl)cc1 | 7 | -3 | -1 | -16 | -22 | -7 | .
C[C@H]1CN([C@@H](C)CO)C(=O)Cc2cc(NS(=O)(=O)c3ccccc3)ccc2O[C@H]1CN(C)S(C)(=O)=O | . | . | . | . | 6 | 8[16.7 µM] | .
O=C(C[C@@H]1CC[C@@H]2[C@H](COC[C@@H](O)CN2C(=O)c2ccc3c(c2)OCO3)O1)NC1CCCC1 | . | . | . | . | 5 | 2[16.7 µM] | .
Oc1cccc(/C=N/Nc2cc(N3CCOCC3)nc(N3CCOCC3)n2)c1 | 23 | 5 | 6 | 21 | -13 | 0 | .
